± gives the standard deviation of the averaged measurements. In all, about 33,000 sequences were measured (“E-score (rank enrichment, -0.5 to 0.5)”: median about -0.0068, highest 2% from about 0.24 on). This excerpt belongs to a sample that is enriched for the highest values.
Each sequence was assayed on muMax20 (Max(13-93) K31hArg/K57hArg, M65Nle) (assay: PBM 8-mer E-score (E-score (rank enrichment, -0.5 to 0.5)); higher = stronger preferential binding).
Description: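 Protein binding microarray (universal PBM chip covering all 10-mers in fixed probe flanks) with chemically synthesized human Max(13-93) bHLH-LZ analogs (not full-length Max) bearing noncanonical residues (hArg, Tha, Aib, Nle at 65) and aromatic Cys staples. Read-out per 8-mer (and its reverse complement): E-score (rank-based enrichment, -0.5 to 0.5) and Z-score of median probe intensity.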

Sequence | PBM 8-mer E-score
ATACCTCC | -0.0216 ± 0.038
CCGTGTTA | 0.103 ± 0.017
ATTAACTC | 0.173 ± 0.0096
CCTTATTA | 0.28 ± 0.04
GTGGCACA | 0.137 ± 0.017
CTCGTACA | 0.041 ± 0.08
AATCACAT | 0.242 ± 0.066
ATTGAAAA | 0.306 ± 0.03
AATTGGCC | -0.0791 ± 0.05
CAATTTCG | 0.0689 ± 0.083
AGGGGTCG | -0.0534 ± 0.037
CGCCTATA | -0.0178 ± 0.0095
ATACAAAT | 0.273 ± 0.038
ACAACAAG | 0.262 ± 0.017
ATGTTTAC | 0.245 ± 0.073
AATATACA | 0.293 ± 0.01
ACATAGTA | 0.0946 ± 0.04
CCTCGATC | -0.0647 ± 0.046
TCACTCCA | -0.0737 ± 0.21
CGGTTTTC | 0.00594 ± 0.054
AGAAATAC | 0.0602 ± 0.05
ATGTAAAT | 0.154 ± 0.09
ATACAGTC | 0.0784 ± 0.094
ACGAGTGA | -0.0322 ± 0.14
AACAATAT | 0.207 ± 0.061

Sequence | PBM 8-mer E-score
TCTCGACA | -0.0258 ± 0.011
ACCAATTA | 0.247 ± 0.095
GATAAGCC | -0.111 ± 0.075
CCTGTATA | 0.116 ± 0.042
CATTAGAA | 0.0939 ± 0.015
CACATGGG | 0.181 ± 0.052
ACGTGAAC | 0.0624 ± 0.078
AAAGTATT | 0.221 ± 0.0025
CCCACGGA | -0.0746 ± 0.039
AACGTGCA | 0.225 ± 0.0061
CAGTGGCC | -0.25 ± 0.067
AAAGAAAG | 0.084 ± 0.006
ACCAACAC | 0.174 ± 0.0053
ACATATCA | 0.262 ± 0.041
CACACGTC | 0.0717 ± 0.034
TCAATACA | 0.18862 ± 0.00013
ATAAAAAT | 0.221 ± 0.025
GTCATACA | 0.118 ± 0.021
AATAATGA | 0.269 ± 0.062
ATACCATG | 0.0838 ± 0.02
AGTGTGCG | -0.149 ± 0.0092
ACTTTGAT | 0.142 ± 0.062
CGCCCTGA | -0.0272 ± 0.05
CTATAACA | 0.157 ± 0.085
CTACTATA | 0.249 ± 0.062

Sequence | PBM 8-mer E-score
AAATGTAC | 0.238 ± 0.048
CGCAACAC | 0.0683 ± 0.035
GGCCACTA | 0.0658 ± 0.077
CAATGTAC | 0.115 ± 0.019
ATATACGA | 0.247 ± 0.017
AAAAACTA | 0.095 ± 0.061
ATAAAGTG | 0.0933 ± 0.062
AACTCCAG | -0.117 ± 0.049
AAAGCTGG | 0.0179 ± 0.046
GCGAACCC | -0.0615 ± 0.025
GTAGACTA | -0.0707 ± 0.066
AATAATAA | 0.277 ± 0.011
TAACTATA | 0.303 ± 0.0032
AACGCTAG | -0.145 ± 0.08
CCTCATCA | -0.0311 ± 0.07
AAGCTTAG | 0.0465 ± 0.086
GAAAAGGC | 0.3 ± 0.074
CCCGAATA | -0.0449 ± 0.17
TAACTTGA | 0.033 ± 0.066
AATCAGCT | 0.298 ± 0.065
AACTGGGT | -0.078 ± 0.061
AAACCCAT | 0.0906 ± 0.057
ATTTAATA | 0.245 ± 0.097
AGCACTCG | -0.199 ± 0.078
ATAAAGCG | 0.0396 ± 0.047

Sequence | PBM 8-mer E-score
ATCGGCAA | -0.18 ± 0.089
CAATTGTG | 0.0641 ± 0.093
ATCACCTC | 0.0702 ± 0.029
AATATAGT | 0.219 ± 0.013
CCTCCTAA | 0.0365 ± 0.0066
AGGCGCGC | 0.115 ± 0.0093
ATATTACC | 0.244 ± 0.0062
ACCCACGA | 0.0663 ± 0.055
AAGTATAT | 0.183 ± 0.0083
ACGTGTGG | 0.227 ± 0.071
ATATTGAG | 0.0529 ± 0.069
AAGATATA | 0.26 ± 0.041
CGTGCTCC | 0.0253 ± 0.0099
ACATCTAG | -0.0494 ± 0.021
GAGTAACA | 0.164 ± 0.033
AATTAGTC | 0.0746 ± 0.11
ACATCACC | -0.0768 ± 0.063
ATATCATA | 0.253 ± 0.14
CAAATGGA | -0.0819 ± 0.12
AGTACTAT | -0.0269 ± 0.035
CCCACCCC | 0.258 ± 0.018
ACTCCTAT | 0.0559 ± 0.1
ACGAAAAG | 0.154 ± 0.00054
AGCCGGTC | -0.295 ± 0.086
ACGCACGC | 0.174 ± 0.014

Sequence | PBM 8-mer E-score
AAGCTACG | 0.0404 ± 0.15
CATGCATG | 0.3719 ± 0.0024
AATATTCG | 0.134 ± 0.0048
GCGGGCTA | -0.103 ± 0.02
ATTAATCA | 0.2533 ± 0.00043
AATCCTGA | -0.167 ± 0.053
ATCAACAA | 0.101 ± 0.048
CCACTGAC | -0.169 ± 0.032
CCACGTGC | 0.463 ± 0.03
ATCATGTG | 0.247 ± 0.12
TGAATCCA | 0.0507 ± 0.048
GAAGAGTC | 0.089 ± 0.11
GTATATTA | 0.28 ± 0.025
AGCGTGAT | 0.25 ± 0.013
TGTATACA | 0.335 ± 0.051
AATTAATG | 0.139 ± 0.05
AACATAAC | 0.18 ± 0.13
TATGAATA | 0.159 ± 0.029
TCATGTAA | 0.112 ± 0.08
ATAGAGCC | -0.106 ± 0.093
AATATACT | 0.215 ± 0.043
ATAGAGCA | -0.146 ± 0.024
GCGTGCAA | 0.0854 ± 0.022
AACACGGG | 0.0469 ± 0.0099
CATAATAG | 0.229 ± 0.017

Sequence | PBM 8-mer E-score
ACAACATC | 0.0572 ± 0.022
ACCGCCCC | 0.0617 ± 0.15
ACGTTATA | 0.228 ± 0.019
AACAAATG | 0.155 ± 0.052
AAGTCACA | 0.029 ± 0.056
AGTAATAG | 0.227 ± 0.078
CGATATTA | 0.267 ± 0.038
AAGATAAC | 0.172 ± 0.07
TGAATTAA | 0.254 ± 0.043
CTGAAAGA | 0.0447 ± 0.09
AATACGAG | 0.1434 ± 0.0014
CGGTAACA | -0.0167 ± 0.022
ATCCAGCC | -0.09 ± 0.07
CATAAACA | 0.252 ± 0.053
CGTGTGTA | 0.28 ± 0.017
ACACGTAG | 0.0342 ± 0.052
CTATCATA | 0.208 ± 0.054
ATCATAAG | 0.19 ± 0.028
ACATGCGT | 0.243 ± 0.13
GGCGCAAA | -0.148 ± 0.17
AAAGTAGA | 0.0577 ± 0.0065
ATACAGTA | 0.233 ± 0.095
GGCCCTAA | 0.0586 ± 0.04
GGTGGTAA | 0.0953 ± 0.084
AATTAGCA | 0.159 ± 0.046

Sequence | PBM 8-mer E-score
CGGACAGC | -0.13 ± 0.064
CATGTCTC | 0.256 ± 0.015
AAGCACTT | 0.132 ± 0.045
GAATGTAA | 0.0967 ± 0.041
GAATCAGA | -0.0136 ± 0.14
TATTATCA | 0.161 ± 0.013
ACATATTA | 0.241 ± 0.011
CCACGTAG | -0.156 ± 0.06
GAAACAAA | 0.236 ± 0.039
AATTGCCT | 0.00671 ± 0.018
CATACACG | 0.166 ± 0.029
GACAAATA | 0.0845 ± 0.063
ATCGTACA | 0.159 ± 0.048
AGCACGCA | 0.00177 ± 0.16
ACCACGCC | -0.112 ± 0.055
CCGACGTC | -0.172 ± 0.09
TCGTGGCA | 0.164 ± 0.017
ACGGGTAG | -0.226 ± 0.026
ACGCTCGC | 0.0344 ± 0.16
CTCTATTC | 0.00532 ± 0.064
AGTATAAG | 0.237 ± 0.042
CCTTTACC | 0.023 ± 0.2
AATACTAT | 0.265 ± 0.077
GAATAACA | 0.175 ± 0.11
ACCGCGTA | 0.0588 ± 0.11

Sequence | PBM 8-mer E-score
CCACGTCC | -0.0476 ± 0.004
ACATAATG | 0.231 ± 0.099
ATTAATTG | 0.136 ± 0.075
AAGTGATC | 0.074 ± 0.034
AGGCGGAG | -0.00941 ± 0.016
ATAACACC | 0.134 ± 0.014
GAACCTAC | -0.16 ± 0.037
AATATATA | 0.235 ± 0.04
AATTGGGT | 0.181 ± 0.051
AACTGAAA | 0.146 ± 0.092
AAAAGGGT | 0.017 ± 0.098
ATGTATTG | 0.251 ± 0.048
TCATGAGA | 0.111 ± 0.0016
CTCCTTAC | 0.0913 ± 0.013
CACCGGCA | -0.12 ± 0.023
AGGCGACA | -0.105 ± 0.11
GCCCACCA | -0.032 ± 0.095
ATCACACA | 0.251 ± 0.021
ATCACATA | 0.168 ± 0.048
ACACCCGG | -0.144 ± 0.016
ATATACAA | 0.229 ± 0.069
CGCGCTCA | -0.127 ± 0.012
AATCTTGC | -0.066 ± 0.042
AGATTGCT | -0.0246 ± 0.009
CAATAATC | 0.0932 ± 0.028

Sequence | PBM 8-mer E-score
CGATGCGA | -0.117 ± 0.088
TAATGTAA | 0.252 ± 0.024
TAGATACA | 0.143 ± 0.12
ACTACAAG | 0.135 ± 0.062
AAACGGGC | 0.0187 ± 0.03
ACCACGTC | 0.0772 ± 0.1
ACGGTGAT | 0.0166 ± 0.12
GGTTAGTA | 0.0601 ± 0.091
CGTGCTCA | 0.162 ± 0.051
AGTATACC | 0.077 ± 0.053
TAATATTA | 0.337 ± 0.011
ACTAACAC | 0.0454 ± 0.029
ATTAGGAC | 0.0695 ± 0.13
GATGCTAA | -0.0557 ± 0.067
CGATGCAG | -0.0636 ± 0.022
CAAGGCCG | -0.0484 ± 0.016
GATAACAA | 0.0646 ± 0.12
ATTAAACA | 0.132 ± 0.15
CTAGCGAA | -0.129 ± 0.063

Source: the supplement of paper PMC12636033
